Bioassay records (PubChem BioAssay)
Hits are enriched below; roughly 4.3% of the tested compounds scored in any of these assays.
ADAM10 inh: inhibitors of human ADAM10; 370,000 tested, 0.62% active; recombinant ADAM10, EDANS/DABCYL FRET peptide cleavage, 3 h; AID 720582; O14672; inhibition, % at 7 µM;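 active means inhibition above a per-campaign cutoff equal to the mean of compounds falling between control-based bounds plus 3 SD, cut at about 20% in these data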;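 further: 0% = DMSO wells while the 100% control is not disclosed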
Target sequence (O14672 214-748 limits assumed): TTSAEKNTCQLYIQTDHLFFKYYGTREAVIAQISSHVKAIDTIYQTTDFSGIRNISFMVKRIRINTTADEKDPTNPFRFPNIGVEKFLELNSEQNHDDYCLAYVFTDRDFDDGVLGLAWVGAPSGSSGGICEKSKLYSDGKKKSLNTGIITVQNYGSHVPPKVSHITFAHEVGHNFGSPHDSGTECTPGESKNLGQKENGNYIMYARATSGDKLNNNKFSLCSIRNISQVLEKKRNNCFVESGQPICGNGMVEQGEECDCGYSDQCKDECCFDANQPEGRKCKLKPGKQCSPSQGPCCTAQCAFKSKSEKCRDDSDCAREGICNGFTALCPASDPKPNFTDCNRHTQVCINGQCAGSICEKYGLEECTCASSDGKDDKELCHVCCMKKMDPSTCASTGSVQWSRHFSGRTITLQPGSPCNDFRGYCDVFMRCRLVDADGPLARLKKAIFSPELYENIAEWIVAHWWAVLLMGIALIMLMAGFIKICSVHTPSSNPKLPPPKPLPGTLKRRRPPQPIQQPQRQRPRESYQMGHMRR
ADAM17 inh: ADAM17 inhibition, QFRET primary screen; 370,000 tested, 0.83% active; recombinant ADAM17, EDANS/DABCYL FRET peptide cleavage; AID 720648; inhibition, % at 6.95 µM; P78536;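 active means inhibition above the mean of compounds lying between control limits plus 3 SD, set per campaign, cut at about 8.5% in these data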;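 further: 0% = DMSO-only wells as the low control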
sPLA2-III inh: Inhibits HGIII-sPLA2 liposome hydrolysis, primary screen; AID 743126; inhibition, % at 12.2 µM; Q9NZ20; QFRET BODIPY PC-A2 liposome hydrolysis, fluorescence; 370,000 tested, 0.56% active;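 active means inhibition above mean plus 3 SD of compounds lying within the high and low control bounds, cut at about 19% in these data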;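 further: 0% = median of test compound wells and 100% = no enzyme DMSO wells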
NR3A LBD binder: NR3A (human) ligand-binding domain modulation. 340,000 tested, 2.5% active. Tm shift relative to glycine control, % at 25 µM. NR3A LBD differential scanning fluorimetry, Tm shift; 0% = protein alone, 100% = glycine-bound protein;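 active means melting temperature shift of at least 10% of the positive control shift, at one fixed dose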
FAS-TE inh: inhibitors of human fatty acid synthase thioesterase domain. P49327. recombinant FAS-TE, OMFH fluorogenic substrate, fluorescence endpoint. inhibition, % at 15 µM. 360,000 tested, 0.67% active;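 active means compounds whose normalised, plate-corrected inhibition of enzyme fluorescence in the single-dose primary screen is 50% or more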;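 further: 0% = DMSO with enzyme and 100% = substrate without enzyme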
Active calls of the source: *; i = inactive; / = not tested or not shown.

SMILES	ADAM10 inh	ADAM17 inh	sPLA2-III inh	NR3A LBD binder	FAS-TE inh
COc1ccc(NC(=O)Nc2cc(C)ccc2OC)cc1	2	0	-7	-23	2
O=C(COc1ccccc1)NC(NC(=S)Nc1ccccc1O)C(Cl)(Cl)Cl (configuration not stated)	11	1	-19	5	3
CNC(=O)c1[nH]cnc1C(=O)N[C@@H](CCCCNC(=O)OC(C)(C)C)C(=O)OC(C)(C)C	0	-3	-6	-2	7
Cc1ccc(/C(N)=N/OC(=O)c2cccs2)cc1	3	-1	-5	-11	-3
COC(=O)[C@H](CC(C)C)NC(=O)Cn1cnc2c(OCc3ccccc3)ncnc21	-9	-4	1	97*	-1
Cc1ccc(Nc2nc(C)cs2)cc1	-2	1	-4	26*	-4
Cc1c(C(=O)N/N=C/c2ccc(Cl)cc2)[nH]c2ccc(Cl)cc12	-4	6	7	26*	10
CCCCN=C(N)NC(=O)OCc1ccccc1	-4	-2	4	/	/
COc1ccc(C(=O)N/N=C/c2ccc(OC)c(OS(=O)(=O)c3ccccc3)c2)cc1	10	2	-13	13*	46
NS(=O)(=O)c1ccc(N=Nc2ccc(O)c3ncccc23)cc1	13	2	46*	8	12
CC(COc1ccc(C#N)c(F)c1)CN1CCC(C(O)(c2ccccc2)c2ccccc2)CC1 (configuration not stated)	2	2	-22	/	/
Cc1ccc(Nc2nc(-c3ccc(S(=O)(=O)N4CCOCC4)cc3)cs2)cc1Cl	-36	-14	-7	26*	30
O=C(Nc1ccc(Cl)c(Cl)c1)c1cccc2c1-c1ccccc1C2=O	3	0	0	/	/
O=C(Cc1ccc2c(c1)OCO2)N1CCC(n2nc(-c3ccccc3)oc2=O)CC1	3	-2	-2	/	/
CCOc1ccccc1OCC(=O)OCC(=O)c1c(C)[nH]c2ccccc12	-1	2	-18	-2	11
COCCNC(=O)C[C@H]1CC[C@H]2[C@@H](COc3ccc(NS(=O)(=O)c4ccc(Cl)cc4)cc3C(=O)N2C)O1	3	-1	-7	/	/
COc1ccc(-c2nc(-c3ccc(O)cc3O)cs2)cc1OC	1	2	-25	26*	35
CCOC(=O)c1ccc(NC(=O)Nc2ccc3c4c(cccc24)C(=O)N3CC)cc1	6	-1	3	17*	-17
COC(=O)CCC1(C(N)=O)CCC(=O)c2ccccc21 (configuration not stated)	-5	-5	1	13*	-6
O=C(COc1ccc(/C=N/NS(=O)(=O)c2ccccc2)cc1)Nc1cccc(Cl)c1	10	3	-31	16*	18
C[C@H]1CCC[C@]2(O[C@H](CCO)C[C@H](O)[C@H]2O)O1	-4	-3	11	1	-11
Cc1cc(C(=O)O[C@@H]2CCC[C@]3(C(=O)N(Cc4ccccc4)c4ccccc43)[C@H]2NC(=O)CCc2ccccc2)no1	0	-1	-1	/	/
CCCCN1C(=O)NC(NC(=O)c2ccco2)(C(F)(F)F)C1=O (configuration not stated)	-3	2	-2	-1	-6
CN=c1scc(-c2ccco2)n1/N=C/c1ccc(O)c(O)c1	-6	-5	6	-1	-4
CC(C)CC(O)(CC(C)C)c1cn(C(=O)N(c2ccccc2)c2ccccc2)nn1	3	0	-13	/	/
SMILES	ADAM10 inh	ADAM17 inh	sPLA2-III inh	NR3A LBD binder	FAS-TE inh
COc1c(CC=C(C)C)c(O)cc2oc(=O)c3c4ccc(O)cc4oc3c12	/	/	/	10	0
CCC(C)C1/C=C\CC(NC(=O)OCC2c3ccccc3-c3ccccc32)CC(=O)N1Cc1ccccc1 (configuration not stated)	/	/	/	1	17
Cc1ccc(C2CC(=O)Nc3c2ccc2ccccc32)cc1[N+](=O)[O-] (configuration not stated)	5	3	-6	-17	28
Cc1nnc(N/N=C/c2cc(C)n(-c3ccc(F)cc3)c2C)n1N	-11	-4	5	12*	-9
CCN(CC)c1ccc(C=Nc2ccc(C)cc2)c(O)c1	2	1	3	13*	12
COc1cc(NC(=O)c2ccc([N+](=O)[O-])o2)ccc1NC(=O)c1cccs1	10	3	9	24*	2
CN(Cc1c(C(=O)N/N=C/c2cccc(F)c2)nnn1-c1nonc1N)c1ccccc1	12	5	-10	37*	12
O=C(CN1C(=O)CCSc2ccccc21)Nc1ccc(Cl)cc1	-4	-3	-3	/	/
ClCCN1C2=NCCCN2c2ccccc21	-3	1	1	0	-3
O=C(CCc1nc(-c2ccccc2F)no1)NCCc1ccccc1F	-6	1	2	/	/
COc1ccccc1NC(=O)Nc1ccc(NC(=O)c2ccccc2O)cc1	6	4	-25	32*	16
Cc1cc(-c2onc(C)c2C(=O)Nc2ccc(C(F)(F)F)cc2)no1	4	-3	3	0	-1
COc1ccc(NC(=O)c2ccccc2F)cc1Cl	-3	-5	-1	30*	-1
CCCCNC(=O)OCCCN1CCC2(CCC(c3ccccc3)CC2)C1 (configuration not stated)	-4	-3	7	/	/
Oc1ccc(Nc2nc(-c3ccc(O)cc3)cs2)cc1	-7	-4	-19	12*	4
O=C(CN1CCCCCCC1)N/N=C/c1ccc(F)cc1F	-3	-1	0	24*	-12
CC(C)=CCOc1ccc([C@@H]2COc3c(ccc4c3C=CC(C)(C)O4)C2)c(O)c1	-6	2	-4	15*	9
O=C(CCN1CCCCCC1)Nc1ccc(F)c(F)c1	3	-4	0	673*	-7
O=C(Cn1nnc(-c2cc(C(F)(F)F)cc(C(F)(F)F)c2)n1)NNC(=S)Nc1ccc(Cl)cc1	5	0	7	36*	29
O=C(Nc1ccc(-c2cn3ccsc3n2)cc1)C1CCCC1	2	-1	0	-3	-5
Oc1c(Cl)cc(Cl)cc1C1=NNC(c2ccc(Cl)cc2)C1 (configuration not stated)	/	/	/	-1	15
C/C(=N\Nc1cc(C)nc(-c2ccccc2O)n1)c1ccccc1	2	1	-3	14*	33
O=C(O[C@H]1CC[C@@]23CCCN2C(=O)CCC[C@H]3C1)N1CCOCC1	-5	1	16	/	/
CC1=C(C(=O)NC2CCC(C)CC2)C2(CCC(C)CC2)OC1=O (configuration not stated)	-4	5	1	14*	1
CCCC1CCC2(CCCN2CCOC(=O)Nc2cccc(Cl)c2)CC1 (configuration not stated)	2	0	-15	/	/
CCOc1ccccc1OCCCCOc1ccccc1F	1	-3	10	25*	11
Cc1ccc(Cl)cc1N1CCN(CC(=O)NC2CCCc3ccccc32)CC1 (configuration not stated)	11	3	-5	10*	22
